Of roughly 7,900 targets only a part is listed; those with a hit were picked by preference. About 0.6% of all pairs of compound and target were hits.
Legend:
Assay in all cases: log2 fold change, soluble protein after heating vs DMSO (PISA); higher = thermal stabilisation; K562 cells, 10 uM, 30 min; active = over 0.2 and 3.5 SD of the protein, either way, in both replicates (recomputed)
[1] = compound: CC[C@@H]1C(=O)N(C)c2cnc(Nc3ccc(C(=O)NC4CCN(C)CC4)cc3OC)nc2N1C1CCCC1
Summary of the method: (§1)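 Soluble protein was defined as the supernatant after 21,000xg for 90 min. It came from K562 cells at 2×10^6 cells/mL given 10 μM compound for 30 min, heated in aliquots for 3 min across 48°C-58°C, pooled, and extracted in PBS with 0.5% NP-40 at 4°C, and was quantified by TMTpro 16plex LC-MS/MS with equalised channel sums. Thermal stability against control samples, from duplicates, is reported as log2 fold change.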

volasertib = compound: CC[C@@H]1C(=O)N(C)c2cnc(Nc3ccc(C(=O)N[C@H]4CC[C@H](N5CCN(CC6CC6)CC5)CC4)cc3OC)nc2N1C(C)C [volasertib]
Summary of the method: as §1

[2] = compound: CC[C@H](C)N1C=C(C2=C(C=C(C=C21)C3=CN=C(C=C3)N4CCNCC4)C(=O)NCC5=C(C=C(NC5=O)C)C)C
Summary of the method: as §1

epoxomicin = compound: CC[C@H](C)[C@@H](C(=O)N[C@@H]([C@@H](C)O)C(=O)N[C@@H](CC(C)C)C(=O)[C@]1(CO1)C)NC(=O)[C@H]([C@@H](C)CC)N(C)C(=O)C [epoxomicin]
Summary of the method: as §1

[3] = compound: CCn1c(C(=O)N(C2CC2)C2CC2)cc2c3c(ncn3C)c(Nc3cc(C)n(C)n3)nc21
Summary of the method: as §1

[4] = compound: CCn1cc(-c2ccnc3[nH]c(-c4cccc(CN(C)C)c4)cc23)c(-c2ccc(NC(=O)N(C)C)cc2)n1
Summary of the method: as §1

[5] = compound: CN(C)CC(=O)Nc1ccc2[nH]c(=O)c3ccccc3c2c1
Summary of the method: as §1

rosiglitazone = compound: CN(CCOC1=CC=C(C=C1)C[C@H]2C(=O)NC(=O)S2)C3=CC=CC=N3 (racemic) [rosiglitazone]
Summary of the method: as §1

[6] = compound: CN1C2=C(C3=C1C(=O)N(N=C3)CC4=CC(=CC=C4)N)SC(=C2)S(=O)C
Summary of the method: as §1

[7] = compound: CN1CCC(CNc2ccc3ncc(-c4cccc(OC(F)(F)F)c4)n3n2)CC1
Summary of the method: as §1

saracatinib = compound: CN1CCN(CCOc2cc(OC3CCOCC3)c3c(Nc4c(Cl)ccc5c4OCO5)ncnc3c2)CC1 [saracatinib]
Summary of the method: as §1

sotrastaurin = compound: CN1CCN(c2nc(C3=C(c4c[nH]c5ccccc45)C(=O)NC3=O)c3ccccc3n2)CC1 [sotrastaurin]
Summary of the method: as §1

alvocidib = compound: CN1CC[C@H](c2c(O)cc(O)c3c(=O)cc(-c4ccccc4Cl)oc23)[C@H](O)C1 [alvocidib]
Summary of the method: as §1

Tubastatin A = compound: CN1CCc2c(c3ccccc3n2Cc2ccc(C(=O)NO)cc2)C1 [Tubastatin A]
Summary of the method: as §1

[8] = compound: CNC(=O)C1=CC=CC=C1NC2=NC(=NC=C2Cl)NC3=C(C=C(C=C3)N4CCOCC4)OC
Summary of the method: as §1

defactinib = compound: CNC(=O)c1ccc(Nc2ncc(C(F)(F)F)c(NCc3nccnc3N(C)S(C)(=O)=O)n2)cc1 [defactinib]
Summary of the method: as §1

rucaparib = compound: CNCc1ccc(-c2[nH]c3cc(F)cc4c3c2CCNC4=O)cc1 [rucaparib]
Summary of the method: as §1

[9] = compound: CNc1nc(-c2ccc3c(N)n[nH]c3c2)cc(N2C[C@@H](C(=O)NC3CCCCC3)CC[C@H]2C)n1
Summary of the method: as §1

encorafenib = compound: COC(=O)N[C@@H](C)CNc1nccc(-c2cn(C(C)C)nc2-c2cc(Cl)cc(NS(C)(=O)=O)c2F)n1 [encorafenib]
Summary of the method: as §1

[10] = compound: COC(=O)[C@H](CCSC)NC(=O)C1=C(C=C(C=C1)NC[C@H](CS)N)C2=CC=CC=C2
Summary of the method: as §1

Measured: log2 fold change

GEMIN6 (UniProt Q8WXD5)
inactive: [1] 0.109 | volasertib 0.148 | [2] -0.052 | epoxomicin 0.093 | [3] -0.017 | [4] -0.019 | [5] -0.039 | rosiglitazone 0.071 | [6] -0.087 | [7] -0.048 | saracatinib 0.063 | sotrastaurin 0.002 | alvocidib -0.028 | Tubastatin A 0.072 | [8] 0.013 | defactinib -0.061 | rucaparib 0.069 | [9] -0.028 | encorafenib -0.04 | [10] -0.112

GTF3C5 isoform 3 (UniProt Q9Y5Q8)
inactive: [1] -0.188 | volasertib -0.157 | [2] 0.213 | epoxomicin -0.011 | [3] 0.029 | [4] -0.034 | [5] 0.078 | rosiglitazone 0.017 | [6] -0.025 | [7] 0.03 | saracatinib 0.024 | sotrastaurin -0.148 | alvocidib 0.036 | Tubastatin A 0.068 | [8] -0.02 | defactinib -0.069 | rucaparib -0.173 | [9] 0.056 | encorafenib 0.085 | [10] -0.021

GTF2H3 (UniProt Q13889)
inactive: [1] 0.004 | volasertib -0.122 | [2] 0.066 | epoxomicin -0.099 | [3] -0.035 | [4] 0.115 | [5] 0.052 | rosiglitazone -0.046 | [6] 0.027 | saracatinib -0.099 | sotrastaurin -0.079 | alvocidib -0.071 | Tubastatin A 0.124 | [8] 0.008 | defactinib 0.009 | rucaparib 0.09 | [9] -0.001 | encorafenib -0.073 | [10] 0.043
active: [7] -0.34

FDPS (UniProt P14324)
Sequence of UniProt P14324 (P14324 whole entry, looked up): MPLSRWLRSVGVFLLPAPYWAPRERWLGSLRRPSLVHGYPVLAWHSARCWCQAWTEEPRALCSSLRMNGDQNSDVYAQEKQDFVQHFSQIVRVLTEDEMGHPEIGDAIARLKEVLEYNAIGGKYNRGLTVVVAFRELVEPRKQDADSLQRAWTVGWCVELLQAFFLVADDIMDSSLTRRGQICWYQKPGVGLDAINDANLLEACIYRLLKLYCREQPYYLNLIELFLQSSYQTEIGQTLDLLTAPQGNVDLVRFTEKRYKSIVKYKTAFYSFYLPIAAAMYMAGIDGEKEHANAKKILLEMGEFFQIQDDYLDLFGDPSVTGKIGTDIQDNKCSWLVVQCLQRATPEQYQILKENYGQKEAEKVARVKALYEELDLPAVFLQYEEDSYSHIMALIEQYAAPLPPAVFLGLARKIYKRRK
active: [7] -0.608
inactive: [1] -0.059 | volasertib -0.191 | [2] 0.075 | epoxomicin 0.028 | [3] -0.054 | [4] -0.277 | [5] 0.111 | rosiglitazone 0.235 | [6] -0.034 | saracatinib -0.151 | sotrastaurin -0.041 | alvocidib -0.057 | Tubastatin A 0.062 | [8] -0.097 | defactinib -0.032 | rucaparib -0.112 | [9] 0.237 | encorafenib 0.137 | [10] -0.118

GTF2A1 (UniProt P52655)
Sequence of UniProt P52655 (P52655 whole entry, looked up): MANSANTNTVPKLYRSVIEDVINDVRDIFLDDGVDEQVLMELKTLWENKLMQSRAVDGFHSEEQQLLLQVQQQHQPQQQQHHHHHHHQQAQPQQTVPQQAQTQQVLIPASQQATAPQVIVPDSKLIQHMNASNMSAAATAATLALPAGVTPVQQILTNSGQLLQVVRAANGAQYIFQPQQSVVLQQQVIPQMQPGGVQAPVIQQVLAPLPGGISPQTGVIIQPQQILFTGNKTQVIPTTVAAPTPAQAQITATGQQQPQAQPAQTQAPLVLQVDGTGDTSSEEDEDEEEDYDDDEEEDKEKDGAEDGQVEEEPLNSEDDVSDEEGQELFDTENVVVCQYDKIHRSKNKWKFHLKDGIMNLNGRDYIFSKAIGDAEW
inactive: [1] -0.012 | volasertib 0.061 | [2] -0.051 | epoxomicin 0.201 | [3] 0.019 | [4] 0.035 | [5] -0.006 | rosiglitazone -0.029 | [6] -0.018 | [7] -0.051 | saracatinib 0.048 | sotrastaurin 0.087 | alvocidib -0.039 | Tubastatin A 0.003 | [8] -0.007 | defactinib -0.038 | rucaparib -0.021 | [9] -0.003 | encorafenib -0.056 | [10] 0.032

HEATR5B (UniProt Q9P2D3)
Sequence of UniProt Q9P2D3 (Q9P2D3 whole entry, looked up): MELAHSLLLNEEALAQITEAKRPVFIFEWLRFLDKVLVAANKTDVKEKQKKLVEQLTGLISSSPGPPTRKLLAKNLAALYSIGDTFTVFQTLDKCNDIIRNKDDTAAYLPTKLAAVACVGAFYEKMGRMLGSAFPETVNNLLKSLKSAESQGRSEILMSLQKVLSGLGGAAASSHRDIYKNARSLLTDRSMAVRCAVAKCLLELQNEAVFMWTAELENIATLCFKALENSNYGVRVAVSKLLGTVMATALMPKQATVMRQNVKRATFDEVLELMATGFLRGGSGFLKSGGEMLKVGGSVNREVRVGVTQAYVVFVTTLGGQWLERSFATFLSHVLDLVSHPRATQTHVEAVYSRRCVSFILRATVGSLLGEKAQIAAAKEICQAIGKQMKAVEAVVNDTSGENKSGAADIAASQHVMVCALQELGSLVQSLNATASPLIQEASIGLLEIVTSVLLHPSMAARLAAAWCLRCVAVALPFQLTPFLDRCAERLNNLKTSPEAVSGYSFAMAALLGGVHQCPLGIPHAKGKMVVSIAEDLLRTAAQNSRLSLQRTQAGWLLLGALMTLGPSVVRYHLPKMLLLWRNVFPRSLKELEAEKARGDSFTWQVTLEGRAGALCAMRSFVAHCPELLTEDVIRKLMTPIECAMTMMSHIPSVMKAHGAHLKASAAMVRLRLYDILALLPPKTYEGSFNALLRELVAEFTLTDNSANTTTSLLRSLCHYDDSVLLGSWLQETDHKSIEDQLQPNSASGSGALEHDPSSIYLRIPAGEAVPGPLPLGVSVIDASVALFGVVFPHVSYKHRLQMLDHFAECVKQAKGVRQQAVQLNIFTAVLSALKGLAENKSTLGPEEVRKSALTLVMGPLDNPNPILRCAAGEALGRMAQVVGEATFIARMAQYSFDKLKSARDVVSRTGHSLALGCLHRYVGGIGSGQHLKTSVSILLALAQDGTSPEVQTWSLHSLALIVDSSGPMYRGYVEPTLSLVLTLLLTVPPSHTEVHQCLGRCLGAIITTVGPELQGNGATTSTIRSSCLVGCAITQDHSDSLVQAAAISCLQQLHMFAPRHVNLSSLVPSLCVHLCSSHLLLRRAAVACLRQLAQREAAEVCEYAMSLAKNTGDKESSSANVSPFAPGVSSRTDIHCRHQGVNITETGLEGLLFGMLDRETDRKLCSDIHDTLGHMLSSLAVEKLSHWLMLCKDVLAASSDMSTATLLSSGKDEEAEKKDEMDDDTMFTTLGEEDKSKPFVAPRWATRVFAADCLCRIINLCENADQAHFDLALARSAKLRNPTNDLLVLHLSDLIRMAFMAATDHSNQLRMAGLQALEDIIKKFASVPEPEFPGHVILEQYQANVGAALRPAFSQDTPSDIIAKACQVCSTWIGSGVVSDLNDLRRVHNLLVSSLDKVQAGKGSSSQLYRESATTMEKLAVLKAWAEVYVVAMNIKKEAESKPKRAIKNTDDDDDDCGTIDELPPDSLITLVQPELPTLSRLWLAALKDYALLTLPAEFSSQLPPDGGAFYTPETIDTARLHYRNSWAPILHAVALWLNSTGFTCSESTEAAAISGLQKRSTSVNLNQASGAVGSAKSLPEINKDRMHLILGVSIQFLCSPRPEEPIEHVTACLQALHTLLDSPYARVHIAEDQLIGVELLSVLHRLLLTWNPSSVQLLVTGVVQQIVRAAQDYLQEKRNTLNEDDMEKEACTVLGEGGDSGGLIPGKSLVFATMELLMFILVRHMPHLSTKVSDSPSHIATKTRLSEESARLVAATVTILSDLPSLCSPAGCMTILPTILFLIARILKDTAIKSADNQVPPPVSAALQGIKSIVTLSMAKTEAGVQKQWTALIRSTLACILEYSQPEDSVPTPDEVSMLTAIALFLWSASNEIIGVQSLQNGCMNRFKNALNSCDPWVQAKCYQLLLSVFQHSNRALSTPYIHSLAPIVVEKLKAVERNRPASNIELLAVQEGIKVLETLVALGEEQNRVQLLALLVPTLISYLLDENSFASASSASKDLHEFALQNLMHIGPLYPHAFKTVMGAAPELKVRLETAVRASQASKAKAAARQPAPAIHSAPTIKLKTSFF
inactive: [1] -0.053 | volasertib -0.19 | [2] 0.083 | epoxomicin -0.058 | [3] -0.041 | [4] 0.018 | [5] -0.009 | rosiglitazone 0.003 | [6] -0.017 | [7] -0.015 | saracatinib 0.043 | sotrastaurin 0.008 | alvocidib -0.023 | Tubastatin A 0.016 | [8] 0.022 | defactinib -0.099 | rucaparib 0.028 | [9] 0.015 | encorafenib 0.041 | [10] -0.006

GHDC (UniProt Q8N2G8)
Sequence of UniProt Q8N2G8 (Q8N2G8 whole entry, looked up): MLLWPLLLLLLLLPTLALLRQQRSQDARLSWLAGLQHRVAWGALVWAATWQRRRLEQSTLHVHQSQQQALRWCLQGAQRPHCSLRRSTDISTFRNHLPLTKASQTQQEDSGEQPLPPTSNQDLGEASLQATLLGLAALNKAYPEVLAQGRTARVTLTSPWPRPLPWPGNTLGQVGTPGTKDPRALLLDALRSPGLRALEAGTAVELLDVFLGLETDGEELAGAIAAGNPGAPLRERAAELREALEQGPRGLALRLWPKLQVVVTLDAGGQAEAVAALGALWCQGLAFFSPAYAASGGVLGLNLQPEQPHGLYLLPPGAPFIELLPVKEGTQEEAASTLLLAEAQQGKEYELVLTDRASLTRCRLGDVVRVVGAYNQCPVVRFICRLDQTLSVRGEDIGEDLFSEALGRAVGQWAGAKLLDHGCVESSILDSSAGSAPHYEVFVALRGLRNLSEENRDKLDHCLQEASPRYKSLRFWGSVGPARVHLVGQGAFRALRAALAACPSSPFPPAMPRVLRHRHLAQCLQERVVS
inactive: [1] -0.075 | volasertib -0.053 | [2] -0.063 | epoxomicin -0.021 | [3] 0.011 | [4] -0.024 | [5] 0.009 | rosiglitazone 0.008 | [6] -0.053 | [7] -0.041 | saracatinib 0.003 | sotrastaurin 0.085 | alvocidib -0.029 | Tubastatin A -0.032 | [8] 0.014 | defactinib -0.033 | rucaparib 0.006 | [9] -0.007 | encorafenib 0.001 | [10] 0.02

GLUL (UniProt P15104)
inactive: [1] 0.049 | volasertib 0.113 | [2] -0.041 | epoxomicin 0.081 | [3] 0.045 | [4] 0.014 | [5] -0.032 | rosiglitazone -0.022 | [6] -0.032 | [7] 0.017 | saracatinib 0.012 | sotrastaurin -0.058 | alvocidib 0.026 | Tubastatin A 0.048 | [8] 0.142 | defactinib 0.036 | rucaparib -0.039 | [9] -0.153 | encorafenib -0.02 | [10] 0.038

GNS (UniProt P15586)
inactive: volasertib -0.181 | [2] -0.045 | epoxomicin -0.012 | [3] 0.018 | [4] -0.003 | [5] -0.007 | rosiglitazone -0.005 | [6] -0.016 | saracatinib 0.014 | sotrastaurin 0.041 | alvocidib -0.022 | Tubastatin A -0.012 | [8] -0.007 | defactinib -0.011 | rucaparib 0 | [9] -0.034 | encorafenib 0.009 | [10] -0.009
active: [1] -0.272 | [7] -0.408

HRC (UniProt P23327)
inactive: [1] 0.01 | volasertib 0.043 | [2] -0.014 | epoxomicin -0.061 | [3] -0.016 | [4] -0.023 | [5] 0.005 | rosiglitazone -0.008 | [6] -0.107 | [7] -0.013 | saracatinib 0.063 | sotrastaurin 0.057 | alvocidib 0.02 | Tubastatin A -0.125 | [8] 0.009 | defactinib -0.011 | rucaparib 0.01 | [9] -0.057 | encorafenib -0.066 | [10] 0.043

HDAC1 (UniProt Q13547)
inactive: [1] -0.025 | volasertib -0.216 | [2] 0.037 | epoxomicin -0.006 | [3] -0.015 | [4] 0.019 | [5] 0.011 | rosiglitazone -0.027 | [6] 0.001 | [7] -0.043 | saracatinib -0.004 | sotrastaurin -0.026 | alvocidib -0.137 | [8] -0.163 | defactinib -0.15 | rucaparib 0.023 | [9] 0.04 | encorafenib -0.046 | [10] -0.062
active: Tubastatin A 1.52

GABPA (UniProt Q06546)
Sequence of UniProt Q06546 (Q06546 whole entry, looked up): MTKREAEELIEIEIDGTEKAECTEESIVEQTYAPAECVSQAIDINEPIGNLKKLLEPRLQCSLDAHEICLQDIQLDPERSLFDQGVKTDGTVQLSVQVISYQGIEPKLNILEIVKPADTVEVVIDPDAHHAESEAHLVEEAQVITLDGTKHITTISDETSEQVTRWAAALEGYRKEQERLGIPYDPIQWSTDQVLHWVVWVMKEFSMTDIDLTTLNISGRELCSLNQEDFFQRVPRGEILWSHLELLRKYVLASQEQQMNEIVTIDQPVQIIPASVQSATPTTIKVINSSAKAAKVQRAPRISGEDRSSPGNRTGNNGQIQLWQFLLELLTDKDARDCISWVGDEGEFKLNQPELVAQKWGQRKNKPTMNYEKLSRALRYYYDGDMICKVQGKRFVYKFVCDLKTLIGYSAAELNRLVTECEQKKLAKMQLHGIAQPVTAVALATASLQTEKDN
active: volasertib -0.304
inactive: [1] -0.017 | [2] 0.079 | epoxomicin 0.007 | [3] -0.083 | [4] -0.07 | [5] 0.037 | rosiglitazone 0.076 | [6] -0.026 | [7] -0.174 | saracatinib -0.065 | sotrastaurin -0.086 | alvocidib -0.134 | Tubastatin A 0.087 | [8] -0.063 | defactinib -0.064 | rucaparib -0.015 | [9] 0.018 | encorafenib 0.019 | [10] 0.011

HEATR3 (UniProt Q7Z4Q2)
Sequence of UniProt Q7Z4Q2 (Q7Z4Q2 whole entry, looked up): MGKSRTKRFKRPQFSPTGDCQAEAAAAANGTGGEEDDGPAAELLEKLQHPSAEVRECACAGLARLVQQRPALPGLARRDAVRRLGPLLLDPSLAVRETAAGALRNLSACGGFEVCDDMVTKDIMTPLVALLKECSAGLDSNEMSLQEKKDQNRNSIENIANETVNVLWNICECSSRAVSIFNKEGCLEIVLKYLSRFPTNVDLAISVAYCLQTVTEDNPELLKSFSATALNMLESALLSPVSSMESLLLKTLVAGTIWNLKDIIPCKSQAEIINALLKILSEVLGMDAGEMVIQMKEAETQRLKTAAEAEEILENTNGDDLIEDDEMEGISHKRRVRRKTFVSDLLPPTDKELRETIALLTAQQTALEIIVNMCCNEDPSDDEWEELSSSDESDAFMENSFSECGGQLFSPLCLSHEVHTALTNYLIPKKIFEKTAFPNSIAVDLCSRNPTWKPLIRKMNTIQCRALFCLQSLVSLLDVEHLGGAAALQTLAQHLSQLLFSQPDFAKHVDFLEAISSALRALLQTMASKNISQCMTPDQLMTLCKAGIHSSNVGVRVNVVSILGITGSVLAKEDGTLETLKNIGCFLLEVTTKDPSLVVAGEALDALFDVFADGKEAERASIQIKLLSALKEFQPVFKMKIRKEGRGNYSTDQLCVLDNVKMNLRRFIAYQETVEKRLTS
inactive: [1] -0.308 | [2] 0.033 | epoxomicin 0.039 | [3] -0.051 | [4] 0.276 | [5] 0.058 | rosiglitazone 0.059 | [6] 0.007 | [7] -0.34 | saracatinib -0.045 | sotrastaurin -0.167 | alvocidib -0.128 | Tubastatin A 0.109 | [8] -0.054 | defactinib -0.048 | rucaparib 0.081 | [9] -0.006 | encorafenib -0.028 | [10] -0.006
active: volasertib -0.36

GUSB (UniProt P08236)
inactive: [1] -0.104 | volasertib 0.067 | [2] 0.354 | epoxomicin -0.053 | [3] -0.151 | [4] -0.026 | [5] -0.001 | rosiglitazone -0.041 | [6] -0.028 | [7] 0.001 | saracatinib 0.03 | sotrastaurin -0.004 | alvocidib 0.021 | Tubastatin A -0.054 | [8] 0.045 | defactinib -0.055 | rucaparib 0.048 | [9] -0.039 | encorafenib 0.128 | [10] 0.029

GTF3A (UniProt Q92664)
Sequence of UniProt Q92664 (Q92664 whole entry, looked up): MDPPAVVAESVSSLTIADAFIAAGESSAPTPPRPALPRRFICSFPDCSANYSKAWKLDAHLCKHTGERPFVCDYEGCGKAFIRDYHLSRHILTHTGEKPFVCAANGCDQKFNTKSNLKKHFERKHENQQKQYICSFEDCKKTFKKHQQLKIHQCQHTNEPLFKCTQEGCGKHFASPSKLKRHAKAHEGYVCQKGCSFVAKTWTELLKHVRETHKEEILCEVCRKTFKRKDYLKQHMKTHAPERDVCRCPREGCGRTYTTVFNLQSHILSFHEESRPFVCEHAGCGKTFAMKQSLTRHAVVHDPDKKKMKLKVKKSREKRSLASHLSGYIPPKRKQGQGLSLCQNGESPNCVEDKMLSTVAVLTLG
inactive: [1] -0.128 | volasertib -0.028 | [2] 0.074 | epoxomicin -0.101 | [3] -0.024 | [4] -0.263 | [5] 0.049 | rosiglitazone 0.071 | [6] 0.016 | saracatinib 0.019 | sotrastaurin -0.008 | alvocidib -0.113 | Tubastatin A -0.072 | [8] -0.03 | defactinib -0.18 | rucaparib 0.206 | [9] -0.005 | encorafenib -0.138 | [10] 0
active: [7] -0.447
